Experimental data taken from PubChem BioAssay (NCATS).
Values joined by “and” are separate entries in the source; they are usually repeats but may differ in a detail not shown here. Equal values may be shown once. Records with an inconclusive call do not appear. Unmarked numbers belong to inactive results. Active and inactive are the calls of the source. The call rests on the fitted dose curve; in most records, active means well fitted inhibition curve with a large enough effect; inconclusive means small, poorly fitted or top-dose-only effect; inactive means flat fitted curve, though single readings scatter.

Assays:
KB-3-1 = experiment: Cytotoxic Profiling of Annotated Libraries Using Quantitative High-Throughput Screening (AID 1296008); conditions: Five cell lines viability, CellTiter-Glo ATP luminescence, 48-72 h; max response: active compounds read low
Summary of the method: (§1)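 Cytotoxicity was measured as CellTiter-Glo ATP luminescence, read after 10 min at room temperature. Compound treatment of the cells lasted 48 or 72 hr at 37 degrees Celsius in a qHTS format.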

MCC-13 = experiment: qHTS assay to identify novel small-molecules to repurpose for Merkel cell carcinoma treatment (AID 1296009); conditions: MCC and control cell lines, CellTiter-Glo viability, 72 h; series mostly up to 46 µM
Summary of the method: (§2)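 After compound transfer in DMSO, plates were kept 72 hr at 37 degree celsius. Luminescent ATP signal from CellTiter-Glo served as viability measure, normalized against DMSO and no-cell controls.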

MKL-1 = experiment: as above; conditions: MCC and control cell lines, CellTiter-Glo viability, 72 h; series mostly up to 46 µM
Summary of the method: as §2

MKL-2 = experiment: as above; conditions: MCC and control cell lines, CellTiter-Glo viability, 72 h; series mostly up to 46 µM
Summary of the method: as §2

UISO = experiment: as above; conditions: MCC and control cell lines, CellTiter-Glo viability, 72 h; series mostly up to 46 µM
Summary of the method: as §2

MCC-26 = experiment: as above; conditions: MCC and control cell lines, CellTiter-Glo viability, 72 h; series mostly up to 46 µM
Summary of the method: as §2

NIH3T3 [1] = experiment: Cytotoxic Profiling of Annotated Libraries Using Quantitative High-Throughput Screening (AID 1296008); conditions: Five cell lines viability, CellTiter-Glo ATP luminescence, 48-72 h; max response: active compounds read low
Summary of the method: as §1

HEK293T = experiment: qHTS assay to identify novel small-molecules to repurpose for Merkel cell carcinoma treatment (AID 1296009); conditions: MCC and control cell lines, CellTiter-Glo viability, 72 h; series mostly up to 44.8 µM
Summary of the method: as §2

NIH3T3 [2] = experiment: as above; conditions: MCC and control cell lines, CellTiter-Glo viability, 72 h; at 44.8 µM (top of the series) unless noted
Summary of the method: as §2
Further: nearly all actives have a fitted effect of over 60% in size.
On the % scale 0 is the no-effect control and ±100 the full control effect; potency means the concentration at half of the fitted maximal effect.

Cc1noc(-c2ccc(CSCCC(=O)O)cc2)c1NC(=O)OC(C)c1ccccc1Cl (configuration not stated)
outcome (KB-3-1): inactive
Potency (MCC-13): inactive
Potency (MKL-1): inactive
Potency (MKL-2): inactive
Potency (UISO): inactive

CCOC(=O)C1=C(C)NC(=S)NC1c1cccc(O)c1 (configuration not stated)
Potency (KB-3-1): 0.0469 µM (active)
Potency (MCC-13): 1.48 µM (active)
Potency (MKL-2): inactive
Potency (UISO): 0.148 µM (active)

Cn1c(Nc2ccc(C(F)(F)F)cc2)nc2cc(Oc3ccnc(-c4ncc(C(F)(F)F)[nH]4)c3)ccc21
Potency (KB-3-1): 11.8 µM (active)
Potency (MCC-26): inactive
Potency (UISO): 3.72 µM (active)

NC(=O)c1ncn([C@@H]2O[C@H](CO)[C@@H](O)[C@@H]2O)c1O
max response (KB-3-1): 6.36%
Potency (MCC-13): inactive
Potency (MCC-26): inactive
Potency (MKL-1): inactive
Potency (MKL-2): inactive
Potency (UISO): inactive

NC(=O)Nc1sc(-c2ccc(F)cc2)cc1C(N)=O
Potency (KB-3-1): 9.35 µM (active)
Potency (UISO): 4.69 µM (active)

COc1cc(C)c(Sc2cnc(NC(=O)c3ccc(CNC(C)C(C)(C)C)cc3)s2)cc1C(=O)N1CCN(C(C)=O)CC1 (configuration not stated)
Potency (KB-3-1): 11.8 µM (active)
Potency (MCC-13): inactive
Potency (MKL-1): 20.9 µM (active)
Potency (UISO): 18.7 µM (active)

CCc1ccc(C(=O)Nc2cc(CN3CCN(C)CC3)cc(C(F)(F)F)c2)cc1C#Cc1cnc2ccnn2c1
Potency (KB-3-1): 8.33 µM (active)
Potency (MKL-2): 18.7 µM (active)

CC(C)(C)c1nc2c3cc[nH]c(=O)c3c3cc(F)ccc3c2[nH]1
max response (KB-3-1): -11.6%
Potency (MCC-26): inactive
Potency (MKL-1): inactive
Potency (MKL-2): inactive

Nc1ncn([C@@H]2O[C@H](CO)[C@@H](O)[C@@H]2O)c(=O)n1
Potency (KB-3-1): 8.33 µM (active)
Potency (MKL-1): inactive
Potency (MKL-2): inactive

COc1ccc(C=Cc2cc(OC)c(OC)c(OC)c2)cc1NC(=O)[C@H](N)CO
Potency (KB-3-1): 0.003 µM (active)
Potency (MKL-2): 0.0066 µM (active)
Potency (UISO): 0.0053 µM (active)

CC(C)[C@H](CO)Nc1nc(Nc2cccc(Cl)c2)c2ncn(C(C)C)c2n1
Potency (NIH3T3 [1]): 10.5 µM (active)

CC(C)n1cnc2c(NCCc3ccc(O)cc3)nc(-c3csc4ccccc34)nc21
max response (NIH3T3 [1]): -7.93%
Potency (MCC-13): inactive

Cn1cnc2c(F)c(Nc3ccc(Br)cc3F)c(C(=O)NOCCO)cc21
max response (KB-3-1): -0.774% and -5.49%
Potency (MCC-26): inactive
Potency (MKL-1): inactive
Potency (MKL-2): inactive
Potency (UISO): inactive

CC(=O)ON=C1C(c2c(O)[nH]c3cc(Br)ccc23)=Nc2ccccc21
max response (KB-3-1): -15.3%
Potency (MCC-13): inactive
Potency (MCC-26): inactive
Potency (MKL-2): inactive

Oc1ccc(-c2ccc(-c3cc(Nc4cccc(CNC5CC5)c4)n[nH]3)cc2)c(O)c1
Potency (KB-3-1): 1.32 µM (active)
Potency (MKL-1): 6.62 µM (active)
Potency (UISO): 5.26 µM (active)

CNC(=O)Nc1ccc(-c2nc(N3CC4CCC(C3)O4)c3cnn(C4CCC5(CC4)OCCO5)c3n2)cc1
Potency (NIH3T3 [1]): 0.0526 µM (active)

Cc1cc(C(=O)NOCCO)c(Nc2ccc(I)cc2F)n(C)c1=O
max response (KB-3-1): -2.94%
Potency (MCC-26): inactive
Potency (MKL-1): inactive
Potency (MKL-2): inactive
Potency (UISO): inactive

CN(CC(=O)N(Cc1ccc(C2CCCCC2)cc1)c1ccc(C(=O)O)c(O)c1)S(=O)(=O)c1c(F)c(F)c(F)c(F)c1F
outcome (NIH3T3 [1]): inactive
Potency (HEK293T): inactive
Potency (MCC-26): inactive
Potency (MKL-1): 8.33 µM (active)
outcome (NIH3T3 [2]): inactive
Potency (UISO): inactive

O=C(NC1CC1)c1cccc(-c2ccc3c(NC(=O)C4CC4)n[nH]c3c2)c1
Potency (KB-3-1): 4.18 µM (active)
Potency (MKL-2): inactive

C=CC(=O)Nc1cccc(Nc2nc(NC3CCC(N(C)C)CC3)nc3c2ncn3C(C)C)c1 (configuration not stated)
Potency (NIH3T3 [1]): 14.8 µM (active)
Potency (MKL-1): 0.0074 µM (active)
Potency (MKL-2): 0.0166 µM (active)
Potency (UISO): 0.418 µM (active)

Cc1cnn(C)c1C(=O)Nc1cc(Nc2ccc3c(C=Cc4ccccn4)n[nH]c3c2)ccc1F
Potency (NIH3T3 [1]): 13.2 µM (active)
Potency (UISO): 16.6 µM (active)

NS(=O)(=O)OC[C@@H]1C[C@@H](n2ccc3c(N[C@H]4CCc5ccccc54)ncnc32)C[C@H]1O
max response (NIH3T3 [1]): -27.1%
Potency (MCC-13): 5.9 µM (active)
Potency (MCC-26): 2.09 µM (active)
Potency (UISO): 1.18 µM (active)

Cc1cc(Nc2ncc3c(n2)N(C)C(=O)N(c2cc(NC(=O)c4cccc(C(F)(F)F)c4)ccc2C)C3)n(C)n1
Potency (NIH3T3 [1]): 1.32 µM (active)
Potency (MCC-13): 2.09 µM (active)
Potency (UISO): 0.526 µM (active)

C=C1C(=O)O[C@H]2[C@@H]1CCC(C)=CCC[C@@]1(C)O[C@@H]21
Potency (MCC-13): 16.6 µM (active)
Potency (MKL-1): 7.43 µM (active)
Potency (MKL-2): 1.87 µM (active)
Potency (UISO): 14.8 µM (active)
